# ATXN2 expr inh – Primary qHTS for Inhibitors of ATXN expression | HEK-293 ATXN2-luciferase reporter, luminescence, 24 h | Potency, µM (highest dose often 57 µM), without a hit: top-dose activity change, negative = inhibition, hits mostly inhibitors | 360,000 compounds, 0.72% hits | AID 1745845, 2022; further: on the % scale 0 is the no-effect control and ±100 the full control effect; nearly all actives have a fitted effect of over 55% in size
#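 qHTS (up to 57 uM final) was run with 24 h compound exposure of reporter cells at 37 °C. Each well was multiplexed: SteadyGlo luminescence measured ATXN2-luciferase expression after a fluorogenic Gly-Phe-AFC viability readout (25 uM final).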
# TGFb inhibitor – qHTS for Inhibitors of TGF-b; HepG2 CAGA-GFP TGF-b/SMAD3 reporter, GFP fluorescence, 18 h; TGF-beta stimulated, 500 pg/mL final; Potency, µM (top dose mostly 46.1 µM), inactives show at the highest dose activity, negative = inhibition, most hits filed as inhibitors; 410,000 compounds, 1.2% hits; further: on the % scale 0 is the no-effect control and ±100 the full control effect; nearly all actives have a fitted effect of over 65% in size
#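 Smad-responsive CAGA-GFP expression was quantified in HEPG2 cells exposed to compounds and 500 pg/mL final TGF-beta for 18 h at 37 degrees C; unstimulated wells defined full inhibition.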
# ATXN viability – Viability Counterscreen for Primary qHTS for Inhibitors of ATXN expression; S2 cells (HEK-293 line with an ATXN2-luciferase reporter) viability, CellTiter-Fluor protease fluorescence, 24 h; Potency, µM (titrated, usually from 56.7 µM), usual class: cytotoxic; 400,000 compounds, 0.49% hits; further: nearly all actives have a fitted effect of over 40% in size
# TDP1 cell CPT – qHTS for Inhibitors of human tyrosyl-DNA phosphodiesterase 1 (TDP1): qHTS in cells in presence of CPT; chicken DT40 Tdp1-/-;hTDP1 cells + 20 nM CPT, ATP luminescence, 48 h; Potency, µM (series often up to 46.2 µM), for the others: at the highest dose activity change, negative = growth inhibition, usual class: inhibitors; 420,000 compounds, 12% hits; further: on the % scale 0 is the no-effect control and ±100 the full control effect; nearly all actives have a fitted effect of over 55% in size
#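 Cell growth measured by CellTiter-Glo luminescence after a minimum 48 h, 37 C compound exposure with 20 nM CPT in Tdp1-knockout DT40 cells stably expressing hTDP1, seeded 400/well; qHTS titration format.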
# HepG2 tox – qHTS for Inhibitors of TGF-b: Cytotox Counterscreen; HepG2 CAGA-GFP viability, ATP luminescence, 18 h; AID 588856, 2011; Potency, µM (highest dose often 46.1 µM), for the others: at the top dose activity change, negative = cytotoxicity, actives largely listed as cytotoxic; 410,000 compounds, 0.76% hits
#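 HepG2 CAGA-GFP cells (1000/well, DMEM with 1% FBS) received compound, then TGF-beta at 500 pg/mL final, and were incubated 18 hours at 37 degrees C. Viability was read by CellTiter-Glo luminescence. Media-only wells were set as complete cell-killing and DMSO as no toxicity.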
# TDP1 cell noCPT – qHTS for Inhibitors of human tyrosyl-DNA phosphodiesterase 1 (TDP1): qHTS in cells in absence of CPT. DT40 Tdp1-/- hTDP1 cells, no CPT, ATP luminescence, 48 h. Potency, µM (top dose mostly 46.2 µM), for the others: at the top dose activity change, negative = growth inhibition, most hits filed as inhibitors. 420,000 compounds, 15% hits. AID 686978, 2013; further: on the % scale 0 is the no-effect control and ±100 the full control effect; nearly all actives have a fitted effect of over 55% in size
#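 No-CPT arm: Tdp1-/-;hTDP1 DT40 cells (400/well) plus compounds, incubated ≥48 hr at 37 °C. Readout CellTiter-Glo luminescence.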
# * marks the source's active call; other numbers are inactive results; i = inactive; ? = inconclusive; . = no result given; ! = repeats disagree. Only some compounds are listed: those with a hit (about 17% of all), similar ones and a draw of the others. The call rests on the fitted dose curve; in most records, active means well fitted curve in the direction sought with a large enough effect; inconclusive means small, poorly fitted or top-dose-only effect, or another doubt; inactive means no such curve, though single readings can be large; an effect the other way counts as inactive or inconclusive. Potency means the concentration at half of the fitted maximal effect.
SMILES,ATXN2 expr inh,TGFb inhibitor,ATXN viability,TDP1 cell CPT,HepG2 tox,TDP1 cell noCPT
COc1ccc(Nc2cc(Nc3ccc(OC)cc3)ncn2)cc1,14.5%,4.3%,i,4.8%,8.8%,13.4%
Cc1ccc(S(=O)(=O)n2nc(-c3ccco3)nc2NCc2ccc(N(C)C)cc2)cc1,1.4%,0.0%,i,?,-9.4%,23.1µM*
Cc1ccc(C(=O)NC(=C(Cl)Cl)S(=O)(=O)c2ccc(C)cc2)cc1,-33.5%,9.9%,i,?,-32.4%,?
COc1ccc(Cc2c(-c3ccc(F)cc3)nc3c4ccccc4ccn23)c(C)c1,45.0%,?,?,?,-31.6%,?
O=C1OC(/C=C/c2ccc(Cl)cc2Cl)=NC/1=C\c1cccs1,-10.6%,0.5%,i,?,-12.6%,-25.8%
FC(F)(F)c1cccc(N2CCN(C(=S)NCC3CCCO3)CC2)c1 (configuration not stated),-20.8%,?,i,?,-12.2%,23.1µM*
Cc1noc(C)c1COc1ccc(C(=O)NNC(=O)c2ccccc2)cc1,-2.8%,-8.4%,i,5.17µM*,-5.0%,4.61µM*
CCC(=O)N1c2ccc(S(=O)(=O)CCC(=O)N3CCN(c4ccccc4F)CC3)cc2CC1C (configuration not stated),-19.8%,6.0%,i,?,-1.0%,16.4µM*
COc1ccc(C(=O)NCc2nnc(SCC(=O)Nc3cc(OC)ccc3OC)o2)cc1,5.8%,-7.5%,i,-0.7%,-23.2%,30.8%
CCOC(=O)c1c(SCCN2CCCCC2)n(-c2ccccc2)c(=S)n(-c2ccccc2)c1=O,20µM*,0.0%,?,2.91µM*,-0.1%,4.11µM*
O=C1C2C3C=CC(O3)C2C(=O)N1Nc1ccccc1 (configuration not stated),-0.8%,18.0%,i,-5.7%,-1.0%,-5.1%
CCC(C)Sc1cc(-c2nc3cc(C)ccn3c2NC2CCCCC2)ccc1OC (configuration not stated),?,?,?,20.6µM*,-59.0%,20.6µM*
Nc1c(C(=O)N2CCCCC2)sc(=S)n1-c1ccccc1,7.3%,-10.6%,i,20.6µM*,-13.1%,?
Cc1ccc(CN2CCSc3ccc(C(=O)Nc4ccc(F)cc4F)cc32)cc1,3.3%,-9.5%,i,16.4µM*,-6.8%,?
Cc1ccc2c(c1)C(c1ccc(N3CCOCC3)cc1)=NNC(c1cccs1)=N2,1.2%,21.9%,i,?,-2.1%,?
Cc1cccc(CSc2nnnn2-c2ccccc2)c1,7.5%,-1.0%,i,?,-17.0%,-20.4%
COc1ccc2c(c1)[C@H]1[C@H](CO2)[C@H](c2ccccc2)[C@]2(C)C(=O)Nc3ccc(C)cc3C(=O)N12,6.4%,11.8%,i,?,1.4%,?
Cc1cccc(N2CCN(C(=O)Cn3nc(C)c4sc5ccccc5c4c3=O)CC2C)c1 (configuration not stated),5.7%,-26.3%,i,?,-0.5%,?
Fc1cccc(Cl)c1Cn1c(-c2cccs2)nc2ccccc21,.,?,.,?,-10.0%,?
O=C(c1ccc2c(=O)n(CCc3ccccc3)c(=O)[nH]c2c1)N1CCN(C(=O)c2ccco2)CC1,.,.,.,12.6µM*,.,11.2µM*
CNC(=S)N/N=C1\C(=O)c2cccc3cccc1c23,-9.0%,?,?,29.1µM*,-36.3%,16.4µM*
Cc1nonc1C1CCCN1C(=O)c1cc(COc2ccc(F)cc2Cl)on1 (configuration not stated),.,-12.0%,i,?,-9.1%,?
CN(c1ccccc1)S(=O)(=O)c1cccc(NC(=O)COc2ccccc2)c1,.,-4.4%,i,?,-0.2%,?
COc1ccccc1N(CC(O)CN1CCCCC1)S(=O)(=O)c1ccc(C)cc1 (configuration not stated),11.0%,9.4%,i,10.3%,-16.4%,-16.4%
COc1ccc(-n2c(-c3ccccc3)cc3c2CCCC3=O)cc1,-3.2%,6.7%,?,-28.0%,-35.6%,?
SMILES,ATXN2 expr inh,TGFb inhibitor,ATXN viability,TDP1 cell CPT,HepG2 tox,TDP1 cell noCPT
Cc1cc(OCC(=O)OCC(=O)NCc2ccc3c(c2)OCO3)ccc1Cl,10.7%,4.9%,i,-3.6%,2.3%,11.3%
Cc1nnn(C23CC4CC(CC(CC(=O)Nc5ccc(C)c(C)c5)(C4)C2)C3)n1,3.7%,-4.2%,i,-18.1%,-34.5%,?
COc1ccc(/C=c2\s/c(=C/C(=O)c3ccc(C)cc3)[nH]c2=O)cc1OC,?,24.8%,.,?,-17.0%,18.4µM*
O=C(Nc1cccc(S(=O)(=O)N2CCOCC2)c1)c1ccc(N2CCOCC2)c([N+](=O)[O-])c1,-0.8%,-4.9%,i,?,-2.4%,?
O=C(Nc1ccc(C(=O)N2CCOCC2)cc1)Nc1cccc2ccccc12,-2.2%,-4.8%,i,-15.1%,-2.2%,-0.1%
COc1ccccc1C(c1nnnn1Cc1ccccc1)N1CCN(C2CCCC2)CC1 (configuration not stated),-0.4%,0.0%,i,?,1.5%,?
Clc1ccc(OCc2nnc(SCc3nc4ccccc4[nH]3)n2Cc2ccco2)cc1,-16.3%,?,i,20.6µM*,-28.0%,20.6µM*
Cc1cc(N2CCN(C(C(=O)NC3CCCC3)c3ccc(F)cc3)CC2)c2ccccc2n1 (configuration not stated),.,.,.,18.4µM*,.,?
O=C(CN1CCc2ccccc2C1)Nc1cc(S(=O)(=O)N2CCOCC2)ccc1N1CCCC1,9.2%,4.4%,i,14.6µM*,-5.3%,?
Cc1ccccc1Cn1c(SCc2ccc(C(=O)NCCc3ccccc3)cc2)nc2ccncc21,-8.0%,?,?,20.6µM*,-14.4%,20.6µM*
CCCCC[C@H](C)N1C[C@H](COCc2ccccc2)Oc2cc(N3CC[C@H](N(C)C)C3)ccc2S1(=O)=O,?,.,.,?,.,16.4µM*
NC(=O)c1ccsc1NC(=O)c1ccc2c(c1)CCCC2,70.2%,?,?,14.6µM*,-62.2%,?
CC(CCc1ccc(O)cc1)NCC(O)c1ccc(O)cc1 (configuration not stated),.,.,.,9.3%,.,6.6%
Oc1[nH]c2c(Cl)cc(Cl)cc2c1N=NC(=S)NCC1CCCO1 (configuration not stated),21.2µM*,?,?,3.66µM*,-4.2%,4.61µM*
